Measurements published in ChEMBL document CHEMBL4513216, “Probing the Open Global Health Chemical Diversity Library for Multistage-Active Starting Points for Next-Generation Antimalarials” (ACS Infect Dis, 2020).
The whole screen tested about 68,000 compounds, of which about 2,700 (4%) showed an effect of 50% or more. What follows is part of a selection rich in strong results, with near analogues and random picks from the rest.

These compounds were tested on Plasmodium berghei (assay: Screen against P. berghei liver stage (PbLuc), transformed with Luciferase, at 2uM). Settings: tested at 2 uM.
Type: functional, HepG2

Structure (SMILES) | INHIBITION [%]
CNC(=O)COC(=O)c1cccc(-n2ccc(C(F)(F)F)n2)c1 | 10.31
CN(CCSc1ccccc1)C(=O)c1cn2c(n1)CNCC2 | 54.29
CC(=O)N[C@@H]1CN(C(=O)c2cc(C)oc2C)C[C@H]1c1ccc(C)o1 | -29.82
COc1ncccc1C(=O)N1CCC(Nc2ccc(C)nn2)CC1 | 62.13
COc1cc(CN(C(=O)Nc2cccnc2OC)C2CC2)ccc1O | -34.31
COc1ccc(C(=O)NCCCNc2ncccn2)c(OC)c1 | 48.21
c1ccc(CN2CCCC(c3nccnc3-n3ccnc3)C2)cc1 (stereo not drawn) | 22.66
CN1CCC2(CCN(c3ncc(F)cn3)CC2)C1=O | 34.19
CNC(=O)CN1CCCC12CCN(C(=O)c1ccoc1)CC2 | 23.09
CC(=O)NC(C)(C)c1noc(C2(C#N)CCCCC2)n1 | 22.41
COc1cccc(S(=O)(=O)NC(=O)COc2c(C)cccc2C)c1 | 60.31
C=c1ccoc1=C1NN=C(CNCCn2cc(C)cn2)O1 | 32.63
Cc1cc(C)c(CNC(=O)N2CCN(c3cnccn3)CC2)c(=O)[nH]1 | 63.95
COc1cccc(CC2(C(=O)O)CCN(c3ccc(Cl)cn3)CC2)c1 | 7.67
COCCN(CCOC)c1ncccc1Cl | 67.7
Cc1nc(CN2CCCC(N(C)Cc3nc(CC(C)C)no3)C2)no1 (stereo not drawn) | 23.86
CCCC12CN3CC(C)(CN(C1)C3c1[nH]c(=O)[nH]c(=O)c1C)C2=O (stereo not drawn) | 16.49
O=C(NCCc1cccs1)N1CCCC1CCCO (stereo not drawn) | 8.03
Cc1[nH]n(C)c2nc(=O)cc(C(F)(F)C(F)(F)F)c1-2 | -69.92
O=C(CS(=O)(=O)Cc1ccc(F)cc1)NCc1ccccc1F | -54.34
COCCCNC(=O)CN(C)C(=O)c1ccc(-n2cccc2)cc1O | -44.96
Cc1nc(C2CCCN(C(=O)c3cccc4c3OCO4)C2)sc1C (stereo not drawn) | 7.71
COc1cccc2c1OCC(NC(=O)NCCc1ccccn1)C2 (stereo not drawn) | 40.59
COCCC1(C(=O)O)CCCN(C(=O)c2cc(C)oc2C)C1 (stereo not drawn) | -11.55
Cc1cc(-n2nnc(C(=O)O)c2-c2ccncc2)ccc1F | -37.39
CC(NC(=O)c1cc(=O)n(C)c(=O)n1C)c1ccccc1-n1cccn1 (stereo not drawn) | 50.97
N#Cc1cccc(OCCN2CCCC2C(=O)N2CCSCC2)c1 (stereo not drawn) | 9.04

Structure (SMILES) | INHIBITION [%]
Cn1nccc1-c1nc2c(cc1C(=O)O)CCN(C(=O)C1CC1)CC2 | -28.2
Cn1cnc2c1CCN(Cc1csc(Cc3ccccc3)n1)C2 | 33.61
Cc1ccc(CNC(CN2CCN(C)CC2)c2ccccc2)cc1 (stereo not drawn) | -10.6
CNC(=O)N1CCC2(COCc3c(C)nc(NCc4ccco4)nc32)C1 (stereo not drawn) | 16.91
CS(=O)(=O)N[C@@H]1CCN(Cc2cccnc2)[C@H]1Cc1ccccc1 | 7.26
CCc1nnc2n1CCN(C(=O)c1cc3ccc(C)cc3[nH]1)C2 | 58.05
CC(C)C[C@H](Nc1nc(C2CCCC2)nc2c1cnn2C)C(N)=O | 52.38
Cc1noc(CNC2CCCN(Cc3noc(C4CC4)n3)C2)n1 (stereo not drawn) | 10.53
Cc1noc(C)c1CN1C(=O)[C@@H]2CC[C@H]1CN(Cc1cccc(O)c1)C2 | 30.42
Cc1nc2cc(=O)[nH]n2c(C)c1CNC(=O)c1cnn(C(C)(C)C)c1 | -46.8
Cc1ccoc1C(=O)N1CCn2cc(CN3CCCC3)nc2C1 | 37.2
Cc1nnc(SCCC(=O)N(C)Cc2ccc(F)cc2F)[nH]1 | 10.05
O=C(NCc1cccnc1)c1cn(CCc2ccccc2)nn1 | 17.19
CCc1cc(NCc2ccccc2CN2CCCC2)n2ncnc2n1 | -23.61
CCCN1CCC(N2CCN(c3cccc(C)n3)CC2)CC1 | 36.24
Cc1nc(N)cc(C2CCN2CCC(N)=O)n1 (stereo not drawn) | 11.32
Cc1cc(-c2cc(C3CCOC3)c(C#N)c(N)n2)ccc1Cl (stereo not drawn) | 21.33
CN(C)S(=O)(=O)c1ccc(-c2nc(C#N)c(NC(C)(C)C)o2)o1 | 1.3
CCc1nc(CN2CCCN(C(=O)C3CCOCC3)CC2)cs1 | -17.37
O=C(NCCCOCC1CCCO1)c1cccnc1N1CCOCC1 (stereo not drawn) | 10.49
Cc1csc(N2CCCN(c3cc(C)nc(C)c3C#N)CC2)n1 | -20.21
O[C@H]1CCN(CC2CCOC2)[C@H]1Cc1ccncc1 (stereo partly drawn) | 3.56
CN(C)C(=O)c1cnc(-c2ccc3c(c2)OCO3)s1 | -197.6
Cc1ccc(OCCCNC(=O)NC(C)c2nncn2C)cc1 (stereo not drawn) | -10.5
CC(C)(C)c1nnc(CSc2ccccn2)o1 | 58.9
CCn1c(Cn2cncn2)nnc1C1CCN(C2CCNCC2)CC1 | 19.49
